# Assay results published in PubChem BioAssay (EPA / NIEHS).
# Results filed as inconclusive are left out. Active and inactive are the calls of the source. How the source made its calls: active means hit-call score of the fitted dose curve at least 0.9, where 1 is the maximum; inconclusive means response in the unintended direction; inactive means score below 0.9.
# Target: Nuclear receptor subfamily 1 group I member 2 (Homo sapiens) (UniProt O75469)
# Assay: NVS_NR_hPXR: NovaScreen (NVS) Nuclear Receptor Binding Assay for human Pregnane X Receptor (PXR) (AID 2283365);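 further: a drop in FRET signal versus DMSO baseline means the compound binds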
# Outline: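 TR-FRET signal read at 2 h in a cell-free human PXR binding format. DMSO served as negative control and baseline; activity scored as signal loss. Single-concentration duplicate screen (25 uM), then concentration-response follow-up.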
# Chain of Nuclear receptor subfamily 1 group I member 2 (Homo sapiens) (O75469 whole entry, looked up): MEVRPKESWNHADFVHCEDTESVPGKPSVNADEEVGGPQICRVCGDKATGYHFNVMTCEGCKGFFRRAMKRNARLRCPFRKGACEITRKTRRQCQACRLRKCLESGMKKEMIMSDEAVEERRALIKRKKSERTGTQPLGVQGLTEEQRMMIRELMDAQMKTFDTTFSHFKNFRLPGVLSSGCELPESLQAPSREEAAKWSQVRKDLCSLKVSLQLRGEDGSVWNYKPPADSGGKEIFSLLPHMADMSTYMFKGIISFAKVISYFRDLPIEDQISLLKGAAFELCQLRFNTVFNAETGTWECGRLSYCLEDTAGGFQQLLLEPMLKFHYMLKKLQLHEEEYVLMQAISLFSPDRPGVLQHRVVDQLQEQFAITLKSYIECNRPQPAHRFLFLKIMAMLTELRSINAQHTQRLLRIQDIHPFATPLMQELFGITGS
Compound,outcome,AC50
CCCN(CC)CC1COC2(CCC(C(C)(C)C)CC2)O1 (stereo not given),inactive,
CCNC(=O)NC(=O)C(C#N)=NOC,inactive,
CCNP(=S)(OC)O/C(C)=C/C(=O)OC(C)C (stereo not given),inactive,
CC(C)C1(C)N=C(c2ncccc2C(=O)O)NC1=O (stereo not given),inactive,
CC(C)(C)C(=O)C(Oc1ccc(Cl)cc1)n1cncn1 (stereo not given),,2.31 µM (active)

# Target: guinea pig Sigma Receptor, Non-selective Binding, SIGMAR1 (gene 100135589) (UniProt Q60492)
# Assay: NVS_OR_gSIGMA_NonSelective: NovaScreen (NVS) Nuclear Receptor Binding Assay for guinea pig Sigma Receptor, Non-selective Binding (AID 2283367)
# Outline: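 Guinea pig brain membrane sigma sites were labelled with a radioligand, and bound radioactivity was counted after filtration 1 h post-dose. Compounds were screened at 25 uM in duplicate, then retested as concentration series when active.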
# Chain of guinea pig Sigma Receptor, Non-selective Binding, SIGMAR1 (gene 100135589) (Q60492 whole entry, looked up): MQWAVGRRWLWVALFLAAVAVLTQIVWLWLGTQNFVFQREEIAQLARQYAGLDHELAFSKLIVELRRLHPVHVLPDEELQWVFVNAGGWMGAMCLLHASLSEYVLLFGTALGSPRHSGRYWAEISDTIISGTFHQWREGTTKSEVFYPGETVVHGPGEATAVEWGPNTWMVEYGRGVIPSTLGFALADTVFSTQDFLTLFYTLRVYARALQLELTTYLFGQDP
Compound,AC50,outcome
CCN(CC)C(=O)C(C)Oc1cccc2ccccc12 (stereo not given),18.8 µM (active),
CCCN(CC)CC1COC2(CCC(C(C)(C)C)CC2)O1 (stereo not given),0.0101 µM (active),
Cn1c(-c2ccccc2)cc(-c2ccccc2)[n+]1C,0.133 µM (active),
CSC(=O)c1c(C(F)F)nc(C(F)(F)F)c(C(=O)SC)c1CC(C)C,,inactive
CC1(C)CON(Cc2ccccc2Cl)C1=O,15.2 µM (active),
N#CN=C1SCCN1Cc1ccc(Cl)nc1,,inactive

# Test system: guinea pig Dopamine Transporter (DAT), gene 100714898
# Assay: NVS_TR_gDAT: NovaScreen (NVS) Transporter Assay for guinea pig Dopamine Transporter (DAT) (AID 2283369);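 further: active compounds lower bound radioligand signal relative to DMSO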
# Outline: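 Cell-free striatal membrane prep (guinea pig), 2 h exposure, filtration + scintillation readout of radioligand binding. Single-point 25 uM duplicate; actives rerun singleton, top conc 50 uM.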
row,Compound,AC50
1,Cc1cc(C)nc(Nc2ccccc2)n1,22 µM (active)
2,CC1(C)CCC(=Cc2ccc(Cl)cc2)C1(O)Cn1cncn1 (stereo not given),1.19 µM (active)
3,CCCCC(C#N)(Cn1cncn1)c1ccc(Cl)cc1 (stereo not given),15.4 µM (active)
4,CC1(C)C(C(=O)OC(C#N)c2cccc(Oc3ccccc3)c2)C1(C)C (stereo not given),15.8 µM (active)

# Target: Peroxisome proliferator-activated receptor gamma (Homo sapiens) (UniProt P37231)
# Assay: NVS_NR_hPPARg: NovaScreen (NVS) Nuclear Receptor Binding Assay for human Peroxisome Proliferator-activated Receptor gamma (PPARg) (AID 2283370)
# Outline: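 FP read-out, 2 h post-dose, cell-free extracted receptor protein. Signal loss vs DMSO negative control = binding activity. Single-conc duplicate HTS at 25 uM; concentration-response follow-up for actives.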
# Chain of Peroxisome proliferator-activated receptor gamma (Homo sapiens) (P37231 whole entry, looked up): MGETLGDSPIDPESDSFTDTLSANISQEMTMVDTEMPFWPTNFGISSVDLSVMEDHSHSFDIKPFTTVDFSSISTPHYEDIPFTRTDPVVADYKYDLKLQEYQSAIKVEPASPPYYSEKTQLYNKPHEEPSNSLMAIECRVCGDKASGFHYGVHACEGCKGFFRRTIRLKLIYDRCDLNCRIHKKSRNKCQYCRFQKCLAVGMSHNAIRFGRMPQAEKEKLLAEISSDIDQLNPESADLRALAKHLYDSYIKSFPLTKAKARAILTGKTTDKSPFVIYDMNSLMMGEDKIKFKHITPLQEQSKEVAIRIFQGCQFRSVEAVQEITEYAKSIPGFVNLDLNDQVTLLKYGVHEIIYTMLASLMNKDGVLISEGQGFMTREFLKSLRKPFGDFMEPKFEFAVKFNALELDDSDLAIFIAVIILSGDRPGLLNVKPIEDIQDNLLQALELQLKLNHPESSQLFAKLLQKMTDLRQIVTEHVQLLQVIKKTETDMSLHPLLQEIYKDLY
Compound,AC50,outcome
CC(C)=CC1C(C(=O)OCc2coc(Cc3ccccc3)c2)C1(C)C (stereo not given),2.9 µM (active),
CC(C)NC(=O)N1CC(=O)N(c2cc(Cl)cc(Cl)c2)C1=O,,inactive
Cc1cc(C)nc(Nc2ccccc2)n1,,inactive
COCC(=O)N(c1c(C)cccc1C)C(C)C(=O)OC (stereo not given),,inactive
CCCCC(C#N)(Cn1cncn1)c1ccc(Cl)cc1 (stereo not given),,inactive
CCSC(=O)N1CCCCCC1,,inactive
N#Cc1c[nH]cc1-c1cccc2c1OC(F)(F)O2,,inactive
O=C1C2CC=CCC2C(=O)N1SC(Cl)(Cl)Cl (stereo not given),,inactive
CCNP(=S)(OC)O/C(C)=C/C(=O)OC(C)C (stereo not given),,inactive
CC(C)(C)C(=O)C(Oc1ccc(Cl)cc1)n1cncn1 (stereo not given),,inactive
COCC(C)N(C(=O)CCl)c1c(C)csc1C (stereo not given),,inactive
Nc1c(Cl)c(F)nc(OCC(=O)O)c1Cl,,inactive

# Target: human Serotonin Transporter (SERT), SLC6A4 (gene 6532) (UniProt P31645)
# Assay: NVS_TR_hSERT: NovaScreen (NVS) Transporter Assay for human Serotonin Transporter (SERT) (AID 2283372)
# Outline: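 Human platelet membrane preparation; displacement of radioligand from serotonin transporter measured after 1 h by filtration and scintillation counting. Single 25 uM duplicate screen, then concentration series for actives, with DMSO as negative baseline.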
# Chain of human Serotonin Transporter (SERT), SLC6A4 (gene 6532) (P31645 whole entry, looked up): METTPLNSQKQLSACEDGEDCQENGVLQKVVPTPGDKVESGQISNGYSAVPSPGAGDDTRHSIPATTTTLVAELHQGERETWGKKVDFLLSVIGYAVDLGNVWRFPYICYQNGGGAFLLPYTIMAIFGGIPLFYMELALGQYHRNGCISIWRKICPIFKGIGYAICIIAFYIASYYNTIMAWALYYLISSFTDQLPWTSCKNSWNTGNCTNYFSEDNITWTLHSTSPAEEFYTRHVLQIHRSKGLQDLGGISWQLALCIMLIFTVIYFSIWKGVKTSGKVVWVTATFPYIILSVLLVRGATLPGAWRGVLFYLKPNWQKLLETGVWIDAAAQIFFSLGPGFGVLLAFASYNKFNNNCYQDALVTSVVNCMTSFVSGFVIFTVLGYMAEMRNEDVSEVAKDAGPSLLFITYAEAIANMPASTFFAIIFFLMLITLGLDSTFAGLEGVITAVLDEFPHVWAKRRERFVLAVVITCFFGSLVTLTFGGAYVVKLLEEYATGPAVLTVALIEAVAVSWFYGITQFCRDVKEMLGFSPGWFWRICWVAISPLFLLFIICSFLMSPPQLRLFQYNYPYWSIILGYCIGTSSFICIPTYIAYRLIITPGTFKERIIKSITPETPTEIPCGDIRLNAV
row,Compound,outcome
1,CCOc1nc(F)cc2nc(S(=O)(=O)Nc3c(Cl)cccc3Cl)nn12,inactive
2,CNC(=O)Oc1cccc2ccccc12,inactive
3,CC(C)N1C(=O)c2ccccc2NS1(=O)=O,inactive

# Target: human Dopamine Transporter (DAT), SLC6A3 (gene 6531) (UniProt Q01959)
# Assay: NVS_TR_hDAT: NovaScreen (NVS) Transporter Assay for human Dopamine Transporter (DAT) (AID 2283374);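 further: activity means loss of bound radioligand signal relative to DMSO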
# Outline: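 Duplicate single-point screening at 25 uM preceded concentration-series follow-up of actives. Binding was measured by competitive displacement of a radioligand from DAT protein, filter-counted by scintillation 1 h after dosing. Decrease relative to DMSO taken as activity.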
# Chain of human Dopamine Transporter (DAT), SLC6A3 (gene 6531) (Q01959 whole entry, looked up): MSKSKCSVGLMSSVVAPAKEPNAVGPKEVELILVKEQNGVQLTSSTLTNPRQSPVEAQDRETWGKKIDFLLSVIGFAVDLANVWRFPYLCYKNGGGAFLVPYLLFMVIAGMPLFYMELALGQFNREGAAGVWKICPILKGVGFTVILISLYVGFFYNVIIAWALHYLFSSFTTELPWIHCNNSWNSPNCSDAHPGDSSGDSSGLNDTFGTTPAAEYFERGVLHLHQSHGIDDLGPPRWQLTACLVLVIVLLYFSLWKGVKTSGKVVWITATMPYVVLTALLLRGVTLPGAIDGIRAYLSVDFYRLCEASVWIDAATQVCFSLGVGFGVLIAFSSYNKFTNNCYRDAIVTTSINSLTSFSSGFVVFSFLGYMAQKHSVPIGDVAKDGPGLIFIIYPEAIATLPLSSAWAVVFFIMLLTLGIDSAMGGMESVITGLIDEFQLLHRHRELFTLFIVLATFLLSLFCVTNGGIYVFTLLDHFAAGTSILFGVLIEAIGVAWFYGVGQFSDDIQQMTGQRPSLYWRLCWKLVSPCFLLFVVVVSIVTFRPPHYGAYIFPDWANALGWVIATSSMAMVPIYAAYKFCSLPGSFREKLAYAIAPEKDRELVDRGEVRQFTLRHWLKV
Compound,outcome,AC50
COC(=O)N(C(=O)N1CO[C@@]2(C(=O)OC)Cc3cc(Cl)ccc3C2=N1)c1ccc(OC(F)(F)F)cc1,inactive,
CC(C)=CC1C(C(=O)OCc2coc(Cc3ccccc3)c2)C1(C)C (stereo not given),,25 µM (active)
Cc1cc(C)nc(Nc2ccccc2)n1,,25 µM (active)
CC1(C)CCC(=Cc2ccc(Cl)cc2)C1(O)Cn1cncn1 (stereo not given),,0.545 µM (active)
CCN(CC)C(=O)C(C)Oc1cccc2ccccc12 (stereo not given),,10.4 µM (active)
C=C(C)CN(CC)c1c([N+](=O)[O-])cc(C(F)(F)F)cc1[N+](=O)[O-],,7.64 µM (active)
CCCCC(C#N)(Cn1cncn1)c1ccc(Cl)cc1 (stereo not given),,7.18 µM (active)
CC1(C)C(C(=O)OC(C#N)c2cccc(Oc3ccccc3)c2)C1(C)C (stereo not given),,9.99 µM (active)
CSC(=O)c1c(C(F)F)nc(C(F)(F)F)c(C(=O)SC)c1CC(C)C,inactive,
CC1(C)CON(Cc2ccccc2Cl)C1=O,,6.47 µM (active)
CC(C)(C)C(=O)C(Oc1ccc(Cl)cc1)n1cncn1 (stereo not given),,0.238 µM (active)

# Target: rat Serotonin Transporter (SERT), Slc6a4 (gene 25553) (UniProt P31652)
# Assay: NVS_TR_rSERT: NovaScreen (NVS) Transporter Assay for rat Serotonin Transporter (SERT) (AID 2283375)
# Outline: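 Radioligand displacement, filter scintillation readout; rat forebrain membrane prep, 1 h post-dose. Single-conc 25 uM duplicate screen, then concentration-response on actives. Loss of signal vs DMSO baseline.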
# Chain of rat Serotonin Transporter (SERT), Slc6a4 (gene 25553) (P31652 whole entry, looked up): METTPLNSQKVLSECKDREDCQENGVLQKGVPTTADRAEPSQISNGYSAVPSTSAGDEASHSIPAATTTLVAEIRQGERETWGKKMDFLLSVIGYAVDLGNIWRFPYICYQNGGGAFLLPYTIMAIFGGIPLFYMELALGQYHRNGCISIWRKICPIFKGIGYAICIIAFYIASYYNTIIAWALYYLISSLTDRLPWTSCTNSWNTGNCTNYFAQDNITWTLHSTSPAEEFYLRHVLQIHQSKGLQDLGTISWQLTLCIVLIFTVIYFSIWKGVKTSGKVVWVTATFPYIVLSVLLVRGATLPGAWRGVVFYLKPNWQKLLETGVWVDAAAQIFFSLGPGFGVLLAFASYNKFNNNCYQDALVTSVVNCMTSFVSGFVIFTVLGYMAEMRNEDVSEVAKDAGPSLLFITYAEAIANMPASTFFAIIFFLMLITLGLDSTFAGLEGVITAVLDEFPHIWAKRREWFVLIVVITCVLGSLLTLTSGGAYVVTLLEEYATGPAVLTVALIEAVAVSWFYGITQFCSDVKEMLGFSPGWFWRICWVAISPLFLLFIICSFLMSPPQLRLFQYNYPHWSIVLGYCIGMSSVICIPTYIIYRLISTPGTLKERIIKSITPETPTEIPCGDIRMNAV
Compound,outcome,AC50
CCOc1nc(F)cc2nc(S(=O)(=O)Nc3c(Cl)cccc3Cl)nn12,inactive,
CNC(=O)Oc1cccc2ccccc12,,7.36 µM (active)
C=C(C)CN(CC)c1c([N+](=O)[O-])cc(C(F)(F)F)cc1[N+](=O)[O-],inactive,

# Target: Norway rat Vesicular Monoamine Transporter (VMAT2), neurotransmitter transporter, Slc18a2 (gene 25549) (UniProt Q01827)
# Assay: NVS_TR_rVMAT2: NovaScreen (NVS) Transporter Assay for Norway rat Vesicular Monoamine Transporter (VMAT2), neurotransmitter transporter (AID 2283376);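 further: actives lower the bound radioligand signal below the DMSO level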
# Outline: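 Using rat forebrain membranes, specific radioligand binding to VMAT2 was measured by filtration and scintillation counting after 1 hour. Chemicals screened at 25 uM in duplicate, actives retested in concentration series, DMSO baseline.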
# Chain of Norway rat Vesicular Monoamine Transporter (VMAT2), neurotransmitter transporter, Slc18a2 (gene 25549) (Q01827 whole entry, looked up): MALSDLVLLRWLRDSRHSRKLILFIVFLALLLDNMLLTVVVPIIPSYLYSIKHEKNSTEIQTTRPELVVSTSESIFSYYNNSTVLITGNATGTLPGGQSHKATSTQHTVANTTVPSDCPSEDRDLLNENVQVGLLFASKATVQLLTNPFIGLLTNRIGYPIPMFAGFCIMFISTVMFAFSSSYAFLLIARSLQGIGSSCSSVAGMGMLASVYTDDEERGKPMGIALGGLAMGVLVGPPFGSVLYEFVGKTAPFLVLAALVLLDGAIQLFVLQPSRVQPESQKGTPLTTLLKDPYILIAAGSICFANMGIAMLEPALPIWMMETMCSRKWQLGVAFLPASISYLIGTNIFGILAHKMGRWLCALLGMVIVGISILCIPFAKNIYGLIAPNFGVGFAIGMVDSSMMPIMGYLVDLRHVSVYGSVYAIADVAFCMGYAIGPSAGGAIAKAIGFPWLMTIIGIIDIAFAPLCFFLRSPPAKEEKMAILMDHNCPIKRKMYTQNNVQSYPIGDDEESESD
row,Compound,outcome
1,CC(C)NC(=O)N1CC(=O)N(c2cc(Cl)cc(Cl)c2)C1=O,inactive
2,Cc1cc(C)nc(Nc2ccccc2)n1,inactive
3,Clc1nc(Cl)nc(Nc2ccccc2Cl)n1,inactive
4,CCOP(=S)(OCC)Oc1nc(Cl)n(C(C)C)n1,inactive
5,N#Cc1c[nH]cc1-c1cccc2c1OC(F)(F)O2,inactive

# Target: human Norepinephrine Transporter (NET), SLC6A2 (gene 6530) (UniProt P23975)
# Assay: NVS_TR_hNET: NovaScreen (NVS) Transporter Assay for human Norepinephrine Transporter (NET) (AID 2283377);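 further: cell-free membrane protein extracted from CHO cells expressing human NET; displacement of radioligand from human NET seen as loss of scintillation signal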
# Outline: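 Single-concentration duplicate screen at 25 uM, then concentration-response for actives; displacement of specific radioligand from human NET in CHO membrane extracts, filter-based scintillation detection at 1 h relative to DMSO.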
# Chain of human Norepinephrine Transporter (NET), SLC6A2 (gene 6530) (P23975 whole entry, looked up): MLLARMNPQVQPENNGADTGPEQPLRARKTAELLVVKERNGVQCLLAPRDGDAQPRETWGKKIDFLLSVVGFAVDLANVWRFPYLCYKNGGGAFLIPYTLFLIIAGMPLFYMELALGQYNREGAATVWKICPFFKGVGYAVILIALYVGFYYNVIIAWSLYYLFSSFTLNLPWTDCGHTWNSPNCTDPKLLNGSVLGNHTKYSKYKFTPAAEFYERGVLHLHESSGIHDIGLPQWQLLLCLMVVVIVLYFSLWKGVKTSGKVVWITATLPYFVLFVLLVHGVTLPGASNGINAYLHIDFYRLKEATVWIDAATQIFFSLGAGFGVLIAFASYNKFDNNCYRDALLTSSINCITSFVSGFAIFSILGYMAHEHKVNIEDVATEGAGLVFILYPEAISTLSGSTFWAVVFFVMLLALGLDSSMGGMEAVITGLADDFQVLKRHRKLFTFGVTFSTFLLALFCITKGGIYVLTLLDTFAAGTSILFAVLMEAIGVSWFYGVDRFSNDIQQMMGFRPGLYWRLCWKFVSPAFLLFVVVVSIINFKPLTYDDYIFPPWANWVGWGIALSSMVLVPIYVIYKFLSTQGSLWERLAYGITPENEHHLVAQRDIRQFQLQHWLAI
row,Compound,AC50
1,CC(C)=CC1C(C(=O)OCc2coc(Cc3ccccc3)c2)C1(C)C (stereo not given),10.2 µM (active)
2,Cc1cc(C)nc(Nc2ccccc2)n1,4.72 µM (active)
3,CC(C)N1C(=O)c2ccccc2NS1(=O)=O,14.2 µM (active)
4,C=C(C)CN(CC)c1c([N+](=O)[O-])cc(C(F)(F)F)cc1[N+](=O)[O-],7.07 µM (active)
5,O=P(O)(O)CCCl,10.6 µM (active)
6,Cn1c(-c2ccccc2)cc(-c2ccccc2)[n+]1C,2.75 µM (active)
